Bioassay records: PubChem BioAssay, National Center for Advancing Translational Sciences (NCATS)
A selection: hits, their analogues and other compounds. The true share with any hit is near 7.3%.
ELG1 genotoxic = induces genotoxicity in HEK293T cells with luciferase-tagged ELG1; HEK293T ELG1-luciferase reporter, luminescence, 16 h; Potency, µM (top dose mostly 46 µM), for the others: top-dose activity change, positive = activation, actives largely listed as activators; 1.3% of 330,000 active; AID 504466; also: % of control where 0% means no effect; nearly all actives have a fitted effect of over 60% in size
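16 hr compound incubation (37 °C, 5% CO2) of HEK293T cells carrying luciferase-tagged ELG1; luciferase then measured by ONE-Glo luminescence after 30 min at RT.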
Rab9 prom act = activates the Rab9 promoter | Huh7 Rab9 promoter-luciferase reporter, luminescence, 24 h | Potency, µM (doses to about 9.22 µM), for inactives: at the top dose activation, negative = inhibition, actives largely listed as activators | 2.8% of 320,000 active | AID 485297; also: % of control where 0% means no effect; nearly all actives have a fitted effect of over 60% in size
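Huh7 cells stably carrying Rab9 promoter–luciferase reporter, plated 1500 cells/well, compound added after 2 h and incubated 24 h at 37 °C; luciferase luminescence then read after 10 min with detection reagent.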
FLuc modulator = firefly luciferase modulation, counter-screen for miR-21 project; AID 588342; P08659; 6.9% of 360,000 active; Potency, µM (series often up to 57.5 µM), inactives show at the top dose activity change, negative = inhibition, most hits filed as inhibitors; purified FLuc, Km substrates, luminescence inhibition;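 also: plate controls were vehicle for no effect and reference inhibitor for full effect; nearly all actives have a fitted effect of over 55% in size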
Target sequence (P08659 whole entry, looked up): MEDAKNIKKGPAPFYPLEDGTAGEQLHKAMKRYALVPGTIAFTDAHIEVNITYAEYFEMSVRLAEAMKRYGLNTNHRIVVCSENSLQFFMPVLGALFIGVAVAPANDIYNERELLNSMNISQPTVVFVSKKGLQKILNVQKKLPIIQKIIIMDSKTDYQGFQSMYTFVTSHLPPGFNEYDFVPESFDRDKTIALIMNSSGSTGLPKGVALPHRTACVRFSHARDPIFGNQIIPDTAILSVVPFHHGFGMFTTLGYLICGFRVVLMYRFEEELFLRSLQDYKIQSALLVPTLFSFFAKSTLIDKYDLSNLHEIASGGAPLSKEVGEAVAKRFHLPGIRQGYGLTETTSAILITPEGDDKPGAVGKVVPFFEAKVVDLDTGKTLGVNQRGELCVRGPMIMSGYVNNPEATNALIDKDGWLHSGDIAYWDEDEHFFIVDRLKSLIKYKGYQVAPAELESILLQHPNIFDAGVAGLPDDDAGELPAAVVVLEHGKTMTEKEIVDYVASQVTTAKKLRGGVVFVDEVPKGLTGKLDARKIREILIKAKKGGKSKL
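Purified P. pyralis luciferase (10nM final) with 10uM D-luciferin and 10uM ATP (Km levels) in 50mM Tris acetate pH 7.5, 10mM Mg acetate, 0.01% Tween-20, 0.05% BSA; qHTS 6-point titration, ~60 µM downward; luminescence read.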
NPC1 prom act = NPC1 promoter activation | Huh7 NPC1 promoter luciferase reporter, 24 h | Potency, µM (top dose mostly 9.22 µM), without a hit: at the top dose activation, most hits filed as activators | 2.4% of 320,000 active; also: % of control where 0% means no effect; nearly all actives have a fitted effect of over 60% in size
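Luminescence read-out of NPC1 promoter-driven luciferase in stably transfected Huh7 cells; compounds delivered in DMSO and left 24 h at 37C, 5% CO2, qHTS titration format.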
Luc counter = Kinase-Glo luciferase inhibition (counter-screen); 0.28% of 200,000 active; Potency, µM (highest dose often 38.3 µM), for inactives: top-dose activity change, negative = inhibition, most hits filed as inhibitors; Q27757; Kinase-Glo luciferase, ATP luminescence, 8 min; also: % is scaled to controls: 0 for no effect and ±100 for the full control effect; nearly all actives have a fitted effect of over 60% in size
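Recombinant Kinase-Glo luciferase, 10 uM ATP (linear range), luciferin; imidazole pH 7.2 / KCl / MgCl2 / Tween / BSA buffer; 8 min RT; luminescence.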
SMN2 splice enh = increases expression of the SMN2 splice variant; HEK293 SMN2-luciferase splicing reporter, luminescence, 30-36 h; Potency, µM (doses to about 46.1 µM), for the others: top-dose activity change, positive = activation, most hits filed as activators; 2.8% of 210,000 active; AID 1458; also: % of control where 0% means no effect; nearly all actives have a fitted effect of over 55% in size
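qHTS luciferase splicing reporter: luminescence rises when SMN2 exon 7 is included in transfected HEK293 cells. Compound exposure lasted 30-36 h at 37C, with 4.5 mM final sodium butyrate as control, followed by a ONE-Glo read.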
Starred values were filed as active, the others as inactive; ? = inconclusive; · = not tested or not shown; ! = not confirmed by another sample; [ ] = another dose, or the depositor's remark. Calls follow the shape of the dose curve; as a rule, active = well fitted curve in the direction sought with a large enough effect; inconclusive = small, poorly fitted or top-dose-only effect, or another doubt; inactive = no such curve, though single readings can be large; an effect the other way counts as inactive or inconclusive. Potency is read from the fitted curve at half-maximal effect.

SMILES	ELG1 genotoxic	Rab9 prom act	FLuc modulator	NPC1 prom act	Luc counter	SMN2 splice enh
COc1ccc([C@]23Cc4cc(OC)c(OC)cc4C(O2)c2c(cc(-c4ccccc4)oc2=O)O3)cc1	·	0%[1.84 µM]	-14%[11.5 µM]	0%[1.84 µM]	·	·
Cc1ccc(NC(=O)/C(=C\c2ccco2)NC(=O)c2ccco2)cc1	5%	-9%	-17%	1%	·	·
COc1ccc(-c2ccc(SCC(=O)N3c4ccccc4CC3C)nn2)cc1OC (configuration not stated)	-4%	-2%	4.3µM*	11%	0%	?
CCOc1ccc(-c2c(C)nn3c(C)c(C(=O)NCC(C)c4ccccc4)cnc23)cc1OCC (configuration not stated)	·	·	-9%	·	·	·
Cc1ccc2c(c1)c1c(c(=O)n(-c3cccc(Cl)c3)c(=O)n1C)n2C	·	·	0%	·	·	·
COc1cc2c(cc1OC)-c1cc(Nc3cccc(F)c3)nc(=O)n1CC2	9%	5%	?	-5%	·	·
COCCN(C(=O)c1ccco1)c1nc(-c2ccccc2)cs1	3%	24%	-19%	22%	·	·
Cc1ccc(C)c(N2CCN(C(=O)CCn3c(=O)[nH]c4ccccc4c3=O)CC2)c1	·	·	-5%	·	·	·
CC(C)(C)c1cc(NC(=O)CSc2nnc(NCc3ccccc3)s2)n(-c2ccccc2)n1	-12%	0%	19µM*	-1%	0%	-35%
O=C(CSc1nc2ccccc2o1)Nc1nncs1	5%	-3%	-15%	0%	-1%	-20%
CCCCCC(=O)Nc1ccc2ccccc2c1	?	?	13µM*	?	4%	?
O=C(Nc1ncc(Cc2cccc(Cl)c2Cl)s1)C1CCCO1 (configuration not stated)	16µM*	3.5µM*	11µM*	?	-3%	16µM*
Cc1ccc(C(=O)/C=C/C(=O)O)cc1	0%	1%	?	4%	2%	-23%
COc1cccc(/C=C2\N=C3CCCCCN3C2=O)c1	?	2%	13µM*	0%	-6%	0%
CCN1CCN(Cc2ccc(NC(=O)c3cc(NC(=O)c4ccc5n[nH]nc5c4)cc(OC)c3)cc2C(F)(F)F)CC1	3%	-3%	2.7µM*	-7%	·	·
O=C(COc1ccc(Br)cc1Cl)NC1CCCCC1	?	1.4µM*	3µM*	2.8µM*	2%	?
Cc1ccc(NC(=O)Cc2ccc(-n3c(C)nc4cccnc43)cc2)cc1C	·	·	-10%	·	·	·
c1cnc2c(OCc3nc4ccccc4[nH]3)cccc2c1	?	2.2µM*	9.5µM*	4µM*	-9%	11µM*
O=C(Nc1nnc(-c2ccncc2)o1)c1ccccc1	3%	11%	?	9%	-4%	21%
O=C(O)c1c2c(nc3ccccc13)/C(=C/c1ccc(O)cc1)CCC2	0%	9%	19µM*	2%	1%	20%
COc1cc(/C=N/NC(=O)CC2(C)OCCO2)cc(Br)c1O	1%	-2%	-2%	-4%	-1%	-1%
CCCc1nn(C)c(C(=O)Nc2cccc(CC)c2)c1Cl	5%	?	17µM*	?	-4%	?
COc1cc(Br)cc(/C=C/c2ccc3cccc(O)c3n2)c1OC	-4%	2%[1.84 µM]	?	-1%	·	·
CCOC(=O)c1cc(-c2ccccc2C)nn1Cc1cc(CC)no1	7%	26%	17µM*	17%	·	·
CC(=O)c1ccc(N/C=C\C(=O)c2ccc(C)cc2)cc1	8.2µM*	4µM*	1.9µM*	2.5µM*	1%	16µM*
SMILES	ELG1 genotoxic	Rab9 prom act	FLuc modulator	NPC1 prom act	Luc counter	SMN2 splice enh
CCCn1c(O)c(C=Nc2ccccc2)sc1=S	?	?	21µM*	14%	0%	·
COC(=O)c1cccc(NC(=O)NC(=O)c2ccccc2Cl)c1	?	0.35µM*	11µM*	1.3µM*	·	·
CCCc1ccc(OCC(=O)Nc2cc(S(=O)(=O)CC)ccc2O)cc1	-6%	0%	27µM*	-1%	-7%	·
O=C(N/N=C/c1cccs1)c1ccc2ccccc2c1	16%	?	11µM*	1%	·	·
C(=N\Nc1ccc2ccccc2n1)/c1ccc2c(c1)OCCO2	?	-20%	0.067µM*	-23%	?	-77%
Fc1ccccc1N1CCN(c2nnc(C(F)(F)F)c3nnn(Cc4ccccc4)c23)CC1	·	·	-1%	·	·	5%
Nc1ccc(C(=O)Oc2ccc([N+](=O)[O-])cc2)cc1	?	14%	3.4µM*	5%	·	·
CC(=O)Nc1ccc2oc(-c3cc(F)c(F)cc3Cl)nc2c1	1.8µM*	0.4µM*	1.9µM*	0.32µM*	-6%	8.9µM*
COc1ccc(NC(=O)Nc2ccccc2SC)cc1OC	14%	?	19µM*	22%	-5%	·
CCOC(=O)CNc1c(-c2ccccc2)nc2ccc(Cl)cn12	9%	23%	9.5µM*	28%	-27%	0%
O=C(CN1C(=O)S/C(=C\c2ccc(Cl)cc2)C1=O)NC1C=CS(=O)(=O)C1 (configuration not stated)	-1%	0%	2%	-4%	·	·
Cc1ccc(OCc2nc(-c3cccnc3)no2)cc1C	11%	17%	?	14%	-5%	15%
COc1ccc(CNc2ncnc3c2[nH]c2cc(OC)c(OC)cc23)cc1	10%	-4%	24µM*	-3%	·	·
Cc1cc(OCc2cc(C(=O)NC(C)c3c(C)nn(C)c3C)no2)cc(C)c1Cl (configuration not stated)	?	2.2µM*	6.7µM*	2.5µM*	·	·
COc1ccc(N(C(=O)COc2ccc(Br)cc2)S(=O)(=O)c2ccc(C)cc2)cc1	·	·	-4%	·	·	1%
COc1cccc(COc2ccc3ccc(=O)oc3c2)c1	?	3.2µM*	13µM*	?	·	·
O=C(Nc1ccc(-c2cnco2)cc1)c1ccccc1	?	2.5µM*	?	3.2µM*	·	·
COc1ccc(C)cc1NC(=O)CCn1nc(C)cc1C	·	·	1%	·	·	·
Cc1cc(OCc2cc(C(=O)NC3CCC3)no2)cc(C)c1Cl	0%	0%	1%	-1%	·	·
CCC1=C(OC(=O)N(CC)CC)N2C(=O)OC(=NCCOC)[C@]2(C)[C@H]2C1=CC[C@H]1C(=O)N(C)C(=O)[C@H]12	·	·	·	·	-2%	-6%
CCOC(=O)C(C)NC(=O)c1c2c(nc3ccccc13)C(=O)N(C1CCCCC1)C2 (configuration not stated)	·	·	-2%	·	·	·
Cc1ccc(N(C)C(=O)CCS(=O)(=O)c2cc3c(cc2Cl)NC(=O)CO3)cc1	1%	2%	1.7µM*!	1%	·	·
CCc1ccc(CNC(=O)CCc2c(C)nn(-c3ccc(N4CCCCC4)nn3)c2C)cc1	·	·	-19%	·	·	·
COC(=O)C(C(C)=O)C1c2ccccc2C=C(C)N1C(=O)OC (configuration not stated)	·	·	·	·	-7%[7.66 µM]	-3%[9.22 µM]
Cc1cc(C(=O)N/N=C/c2cccs2)n[nH]1	?	?	?	?	-5%	?
